The source of these data is PubChem BioAssay (NCI).

Molecules are shown by their SMILES. This is part of a sample that, as a whole, favours compounds with a hit. Of some 83,000 tested, about 20% had one in any assay.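 Plates (96-well) were seeded with cells, treated with compound at one concentration, and incubated for 48 hours before percent growth was determined.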 Active and inactive are the calls of the source.

In this test the test system is T-47D breast. As to the kind of experiment: NCI-60 one-dose screen, 48 h (100 = growth as untreated, 0 = no growth, -100 = all killed). As to conditions: 10 µM unless noted. The procedure: Growth inhibition of the T-47D human tumor cell line is measured as a screen for anti-cancer activity. Cells are grown in 96 well plates and exposed to the test compound for 48 hours. Compounds are tested at a single concentration, which is 10^-5 M for most compounds. The reported endpoint is percent growth (GI% or GIPRCNT), where numbers from 0 - 100% represent growth inhibition, and numbers from -100% - 0 represent cell death. For example, a value of 40 represents 60% growth inhibition. A value of 0 means no net growth occurred over the course of the experiment. A value of -40 indicates 40% of cells at the beginning of the experiment died by the end of the experiment. A value of -100 means all cells are dead at the end of the experiment.
NCI-60 Human Tumor Cell Lines Screen was performed using the standard one-dose NCI protocol, which is described in more detail at https://dtp.cancer.gov/discovery_development/nci-60/default.htm.
Compounds with GIPRCNT values below 10 were considered active. Activity score was based on GIPRCNT using the following formula: […]
Score is 0 for GIPRCNT values of 100 or above, 50 for GIPRCNT values of 0, and 100 for GIPRCNT values of -100.
Regarding `N=c1ccn2c(n1)O[C@@H]1[C@@H](O)[C@H](CO)O[C@@H]12`, the growth was 92.7% (inactive).
To `Cc1cc(C)n2nc(SCC(=O)Nc3sc4c(c3C(N)=O)CCC4)nc2n1` belongs 109% (inactive); to `COc1ccc(Cn2c(NCCCN(C)C)nc(=O)n(Cc3ccc(F)cc3)c2=O)cc1`, 83.4% (inactive).
Consider `COc1cc2c(cc1OCCCCCn1c(-c3ccc(OCc4ccccc4)cc3)nc3cc(N4CCOCC4)ccc31)N=C[C@@H]1CCCN1C2=O`, for which the growth is 19% (inactive).
With `Nc1ccc2c(c1)/C(=N/O)c1cc([N+](=O)[O-])ccc1-2`, the growth is 93% (inactive).
Consider `COc1cc(NC(=O)c2cc3ccccc3cc2O)c(OC)cc1Cl`, for which the growth is 4.25% (active).
To `COc1ccc(/C=N/NC(=O)c2ccc(S(C)(=O)=O)cc2)cc1OC` belongs 96.6% (inactive); to `O=C(Nc1nc2ccccc2s1)c1cc(-c2ccc(F)cc2)n2nc(-c3ccccc3)cc2n1`, 45.4% (inactive); to `COc1ccc2c(c1)nc(N)c1c3ccccc3cn21`, 70.7% (inactive).
Turning to `CCOC(=O)c1ccccc1OC(=O)NNc1ccccc1`, the growth is 57.3% (inactive).
Take `O=C(Cn1ccnc1)NC(c1ccccc1)c1ccccc1`: the growth was 101% (inactive).
Take `O=C(CCc1nnc(SCc2ccccc2)s1)c1nc2ccccc2[nH]1`: the growth is 95% (inactive).
To `CN(C(=O)c1ccccc1)N(C)C(=O)c1ccccc1` belongs 94.5% (inactive); to `O=C1NCC(Nc2ccc(Br)cc2Cl)C(=O)N1` (stereo not given), 99.6% (inactive).
To `Fc1ccc([C@@H]2CCNC[C@H]2COc2ccc3c(c2)OCO3)cc1` belongs 63.7% (inactive); to `COc1ccc(C2CC(c3cccc(Nc4ccnc5cc(Cl)ccc45)c3)=NN2C=O)cc1` (stereo not given), 43.5% (inactive); to `Oc1[nH]c2ccccc2c1/C=c1/ccc2c(c1)N=C(c1cc(F)cc(F)c1)N=2`, 40.3% (inactive).
On to `CCOC(=O)c1cc(-c2cccnc2)nc2c(Cl)cc(Cl)cc12`, for which the growth was 85.3% (inactive).
To `COC(=O)[C@]1(CCSC)N[C@H](c2cn(-c3ccccc3)nc2C)[C@@H]2C(=O)N(c3ccc(C)cc3)C(=O)[C@@H]21` belongs 101% (inactive).
Turning to `CCCCN(CCCC)CCCOC(=O)c1ccc(N)cc1`, the growth was 88% (inactive).
As to `COC(=O)[C@]12CC[C@@H](C)[C@H](C)[C@@H]1C1=CC[C@@H]3[C@@]4(C)C=C(O)C(=O)[C@@]5(C)COC(=C54)C[C@@]3(C)[C@]1(C)CC2`, the growth was -25.8% (active).
The figure for `COc1ccc2c(c1)[nH]c(=O)c1c3cc(OC)c(OC)cc3cn21` is 74.1% (inactive); for `Fc1ccc(-c2nnc(-c3c(-c4ccc(F)cc4)nc4ncccn34)o2)cc1` it is 95.4% (inactive); for `COc1ccc(/C=C2\NC(=S)NC2=O)cc1` it is 86.3% (inactive).
Regarding `NC(=Nc1ccccc1)SCCCCSC(N)=Nc1ccccc1`, the growth was 62.2% (inactive).
For `CCOc1ccccc1C(=O)OCC(=O)Nc1cccc(S(=O)(=O)N(C)C)c1`, the growth is 66.5% (inactive).
To `COc1ccc2c(c1)C(=O)c1c-2c(OCCCN(C)C)nc2cc(Br)ccc12` belongs 84% (inactive).
With `CCN1C(=O)c2ccc3c4c(ccc(c24)C1=O)C(=O)N(CCCNCc1ccccc1OC)C3=O`, the growth was -50.5% (active).
The figure for `CC[C@@H]1OC(=O)[C@H](C)[C@@H](O[C@H]2C[C@@](C)(OC)[C@@H](O)[C@H](C)O2)[C@H](C)[C@@H](O[C@@H]2O[C@H](C)C[C@H](N(C)C)[C@H]2O)[C@](C)(O)C[C@@H](C)[C@@H]2N[C@@H](COCCOC)O[C@H]([C@H]2C)[C@]1(C)O` is 105% (inactive).
As to `Clc1ccc2c(Nc3ccc4oc(NCCN5CCCC5)nc4c3)ccnc2c1`, the growth is 91.9% (inactive).
In the case of `O=[N+]([O-])c1cnc(Sc2ccncn2)c([N+](=O)[O-])c1`, the growth is -31.7% (active).
As for `CCCCCCOc1ccc(/C=N/NC(N)=S)cc1`, the growth was 24% (inactive).
Regarding `CCOc1cccc(C2CC(=O)Nc3cc4c(cc32)OCO4)c1` (stereo not given), the growth was 66.9% (inactive).
To `O=C(OC[C@H]1O[C@H](OC(=O)c2cc(O)c(O)c(OC(=O)c3cc(O)c(O)c(O)c3)c2)[C@H](OC(=O)c2cc(O)c(O)c(OC(=O)c3cc(O)c(O)c(O)c3)c2)[C@@H](OC(=O)c2cc(O)c(O)c(OC(=O)c3cc(O)c(O)c(O)c3)c2)[C@@H]1OC(=O)c1cc(O)c(O)c(OC(=O)c2cc(O)c(O)c(O)c2)c1)c1cc(O)c(O)c(OC(=O)c2cc(O)c(O)c(O)c2)c1` belongs 33.2% (inactive).
With `Oc1[nH]c2ccc(Cl)cc2c1/C=c1/ccc2c(c1)N=C(c1ccc(C(F)(F)F)cc1)N=2`, the growth is 60.5% (inactive).
The figure for `COc1ccc(-c2c3c(nn2-c2ccc(N)cc2)CCc2cnoc2-3)cc1OC` is 97% (inactive); for `COc1ccc(-c2csc(NC(=O)c3cc(O)c(O)c(O)c3)n2)cc1` it is 44.7% (inactive).
On to `COc1ccc2c(c1)nc(N)c1c3cc(OC)c(OC)cc3cn21`, for which the growth was 64% (inactive).
To `NCCCc1nnc(CCC(=O)c2nc3ccccc3[nH]2)o1` belongs 97.7% (inactive); to `CCCC[N+](CCCC)=c1ccc2nc3c(C)cc(N(CC)CC)cc3sc-2c1`, -23.3% (active).
